Seven compounds from ChEMBL document CHEMBL1961873, “Compounds: GSK PKIS; Assays: Nanosyn kinase panel” (2012) can be followed below.

Test [1] has as its target Serine/threonine-protein kinase pim-2 (Homo sapiens) (UniProt Q9P1W9). The note with it: at 1 µM.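 Further: each value is a mean of the inhibition measurements against the kinase.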
For test [2], the target named is Serine/threonine-protein kinase pim-3 (Homo sapiens) (UniProt Q86V86). The note with it: at 0.1 µM.
For test [3] the target is unchanged. Particulars: at 1 µM.
Test [4] has as its target T1, MAP kinase-activated protein kinase 5 (Homo sapiens) (UniProt Q8IW41).
T1 sequence (whole entry): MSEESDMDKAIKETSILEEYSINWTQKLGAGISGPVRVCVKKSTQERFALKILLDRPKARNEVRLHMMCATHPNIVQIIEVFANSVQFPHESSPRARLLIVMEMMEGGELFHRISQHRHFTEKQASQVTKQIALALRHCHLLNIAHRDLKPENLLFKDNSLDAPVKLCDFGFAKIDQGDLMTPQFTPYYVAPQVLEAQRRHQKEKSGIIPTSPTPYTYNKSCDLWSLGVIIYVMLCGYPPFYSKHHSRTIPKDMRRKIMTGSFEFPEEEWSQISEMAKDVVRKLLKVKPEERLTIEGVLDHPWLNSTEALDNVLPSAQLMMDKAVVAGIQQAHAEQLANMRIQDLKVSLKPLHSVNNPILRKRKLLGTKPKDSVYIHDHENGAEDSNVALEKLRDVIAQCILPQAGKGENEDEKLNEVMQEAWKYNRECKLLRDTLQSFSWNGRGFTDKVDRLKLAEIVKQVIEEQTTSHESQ
The note with it: at 0.1 µM.

Test [5] addresses T1, MAP kinase-activated protein kinase 5 (Homo sapiens). Particulars: at 1 µM.
Test [6] has as its target Serine/threonine-protein kinase SIK1 (Homo sapiens) (UniProt P57059). The note with it: at 0.1 µM.
The target is the same in test [7]. Particulars: at 1 µM.
The target in test [8] is Serine/threonine-protein kinase SIK2 (Homo sapiens) (UniProt Q9H0K1). The note with it: at 0.1 µM.
For test [9] the target is unchanged. Particulars: at 1 µM.
The target in test [10] is T2, Serine/threonine-protein kinase TBK1 (Homo sapiens) (UniProt Q9UHD2).
T2 sequence (whole entry): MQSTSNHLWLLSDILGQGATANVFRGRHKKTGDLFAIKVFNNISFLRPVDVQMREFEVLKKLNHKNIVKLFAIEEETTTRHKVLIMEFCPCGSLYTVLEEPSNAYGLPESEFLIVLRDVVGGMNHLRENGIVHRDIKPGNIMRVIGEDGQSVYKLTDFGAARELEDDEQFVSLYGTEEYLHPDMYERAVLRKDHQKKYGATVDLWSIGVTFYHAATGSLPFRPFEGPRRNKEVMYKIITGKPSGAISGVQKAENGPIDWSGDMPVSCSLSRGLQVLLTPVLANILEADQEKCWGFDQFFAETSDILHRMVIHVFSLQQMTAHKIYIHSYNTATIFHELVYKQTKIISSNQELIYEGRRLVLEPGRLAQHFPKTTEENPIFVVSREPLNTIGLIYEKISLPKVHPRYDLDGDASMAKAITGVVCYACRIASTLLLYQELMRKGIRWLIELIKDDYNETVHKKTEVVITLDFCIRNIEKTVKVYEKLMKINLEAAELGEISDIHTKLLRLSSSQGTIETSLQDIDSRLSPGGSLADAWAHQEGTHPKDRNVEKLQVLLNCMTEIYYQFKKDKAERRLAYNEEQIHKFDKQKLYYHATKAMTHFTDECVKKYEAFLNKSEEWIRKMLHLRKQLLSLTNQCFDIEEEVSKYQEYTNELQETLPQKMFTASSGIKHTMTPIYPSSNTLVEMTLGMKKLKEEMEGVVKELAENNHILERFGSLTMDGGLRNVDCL
The note with it: at 0.1 µM.

In test [11] the target is T2, Serine/threonine-protein kinase TBK1 (Homo sapiens). The note with it: at 1 µM.
Test [12] addresses T3, Testis-specific serine/threonine-protein kinase 1 (Homo sapiens) (UniProt Q9BXA7).
T3 sequence (whole entry): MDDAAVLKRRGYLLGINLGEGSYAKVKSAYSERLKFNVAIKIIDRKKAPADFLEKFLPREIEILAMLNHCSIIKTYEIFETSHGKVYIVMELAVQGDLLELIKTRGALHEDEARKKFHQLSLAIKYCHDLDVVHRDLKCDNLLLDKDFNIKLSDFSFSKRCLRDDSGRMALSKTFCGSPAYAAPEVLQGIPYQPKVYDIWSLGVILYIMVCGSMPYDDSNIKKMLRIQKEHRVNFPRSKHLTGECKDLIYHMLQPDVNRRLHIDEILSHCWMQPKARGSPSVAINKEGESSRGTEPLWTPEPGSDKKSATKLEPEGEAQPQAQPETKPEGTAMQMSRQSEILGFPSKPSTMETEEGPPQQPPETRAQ
Particulars: at 0.1 µM.

Test [13] addresses T3, Testis-specific serine/threonine-protein kinase 1 (Homo sapiens). Particulars: at 1 µM.
Test [14] has as its target T4, Testis-specific serine/threonine-protein kinase 2 (Homo sapiens) (UniProt Q96PF2).
T4 sequence (whole entry): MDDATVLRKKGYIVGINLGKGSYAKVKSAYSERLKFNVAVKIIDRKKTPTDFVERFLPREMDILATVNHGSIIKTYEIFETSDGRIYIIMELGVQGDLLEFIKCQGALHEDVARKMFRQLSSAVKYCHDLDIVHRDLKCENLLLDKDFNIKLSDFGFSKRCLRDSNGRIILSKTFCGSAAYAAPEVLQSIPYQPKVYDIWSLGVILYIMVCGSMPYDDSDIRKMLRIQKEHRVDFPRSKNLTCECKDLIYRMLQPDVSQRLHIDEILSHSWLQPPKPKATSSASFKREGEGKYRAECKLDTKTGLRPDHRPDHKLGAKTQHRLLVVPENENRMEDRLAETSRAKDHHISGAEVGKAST
The note with it: at 0.1 µM.

Test [15] concerns the target T4, Testis-specific serine/threonine-protein kinase 2 (Homo sapiens). The note with it: at 1 µM.
Test [16] concerns the target Casein kinase I isoform alpha (Homo sapiens) (UniProt P48729). The note with it: at 0.1 µM.
Test [17] has the same target. The note with it: at 1 µM.
Test [18] addresses Casein kinase I isoform gamma-1 (Homo sapiens) (UniProt Q9HCP0). The note with it: at 0.1 µM.
Test [19] has the same target. Particulars: at 1 µM.
Test [20] addresses Casein kinase I isoform gamma-2 (Homo sapiens) (UniProt P78368). The note with it: at 0.1 µM.

Sequence of Serine/threonine-protein kinase SIK1 (Homo sapiens) (P57059 whole entry): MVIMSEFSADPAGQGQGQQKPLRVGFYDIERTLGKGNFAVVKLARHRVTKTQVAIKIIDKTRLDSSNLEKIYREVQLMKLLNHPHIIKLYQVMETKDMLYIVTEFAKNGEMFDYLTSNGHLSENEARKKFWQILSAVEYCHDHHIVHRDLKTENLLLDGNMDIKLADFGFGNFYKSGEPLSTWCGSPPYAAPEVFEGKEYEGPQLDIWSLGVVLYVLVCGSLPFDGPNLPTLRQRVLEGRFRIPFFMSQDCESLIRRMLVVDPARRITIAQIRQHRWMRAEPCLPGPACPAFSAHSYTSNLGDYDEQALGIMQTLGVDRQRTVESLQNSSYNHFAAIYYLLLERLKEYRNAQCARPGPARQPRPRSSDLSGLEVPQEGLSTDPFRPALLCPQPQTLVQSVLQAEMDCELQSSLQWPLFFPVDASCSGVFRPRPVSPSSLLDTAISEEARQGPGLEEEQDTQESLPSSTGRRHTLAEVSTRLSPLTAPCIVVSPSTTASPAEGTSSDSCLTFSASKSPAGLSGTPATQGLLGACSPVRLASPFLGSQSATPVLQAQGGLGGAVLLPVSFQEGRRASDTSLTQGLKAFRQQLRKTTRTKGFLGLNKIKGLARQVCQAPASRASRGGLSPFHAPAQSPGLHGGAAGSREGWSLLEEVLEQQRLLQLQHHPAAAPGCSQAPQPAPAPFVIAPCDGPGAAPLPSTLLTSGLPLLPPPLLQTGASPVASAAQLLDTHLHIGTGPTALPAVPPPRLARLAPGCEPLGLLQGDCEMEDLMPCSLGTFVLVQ
Sequence of Casein kinase I isoform alpha (Homo sapiens) (P48729 2-337 limits assumed): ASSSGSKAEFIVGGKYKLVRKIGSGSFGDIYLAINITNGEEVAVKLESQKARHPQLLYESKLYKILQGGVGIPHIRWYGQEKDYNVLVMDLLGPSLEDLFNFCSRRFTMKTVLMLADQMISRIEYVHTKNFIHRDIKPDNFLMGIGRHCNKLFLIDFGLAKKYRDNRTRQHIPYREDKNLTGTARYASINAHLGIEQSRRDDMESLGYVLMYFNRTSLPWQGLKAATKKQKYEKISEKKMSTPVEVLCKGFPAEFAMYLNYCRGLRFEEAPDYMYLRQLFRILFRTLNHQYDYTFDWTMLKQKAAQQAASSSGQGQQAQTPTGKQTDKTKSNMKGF
Sequence of Serine/threonine-protein kinase pim-2 (Homo sapiens) (Q9P1W9 whole entry, looked up): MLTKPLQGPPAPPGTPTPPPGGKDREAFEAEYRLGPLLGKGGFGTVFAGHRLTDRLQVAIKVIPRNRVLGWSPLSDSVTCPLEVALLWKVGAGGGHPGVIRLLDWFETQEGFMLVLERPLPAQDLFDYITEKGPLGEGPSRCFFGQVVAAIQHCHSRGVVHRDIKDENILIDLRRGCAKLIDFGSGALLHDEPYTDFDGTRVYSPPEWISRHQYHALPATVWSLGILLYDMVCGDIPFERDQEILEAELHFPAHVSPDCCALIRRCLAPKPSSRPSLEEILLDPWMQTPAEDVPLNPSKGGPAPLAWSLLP
Sequence of Serine/threonine-protein kinase SIK2 (Homo sapiens) (Q9H0K1 whole entry, looked up): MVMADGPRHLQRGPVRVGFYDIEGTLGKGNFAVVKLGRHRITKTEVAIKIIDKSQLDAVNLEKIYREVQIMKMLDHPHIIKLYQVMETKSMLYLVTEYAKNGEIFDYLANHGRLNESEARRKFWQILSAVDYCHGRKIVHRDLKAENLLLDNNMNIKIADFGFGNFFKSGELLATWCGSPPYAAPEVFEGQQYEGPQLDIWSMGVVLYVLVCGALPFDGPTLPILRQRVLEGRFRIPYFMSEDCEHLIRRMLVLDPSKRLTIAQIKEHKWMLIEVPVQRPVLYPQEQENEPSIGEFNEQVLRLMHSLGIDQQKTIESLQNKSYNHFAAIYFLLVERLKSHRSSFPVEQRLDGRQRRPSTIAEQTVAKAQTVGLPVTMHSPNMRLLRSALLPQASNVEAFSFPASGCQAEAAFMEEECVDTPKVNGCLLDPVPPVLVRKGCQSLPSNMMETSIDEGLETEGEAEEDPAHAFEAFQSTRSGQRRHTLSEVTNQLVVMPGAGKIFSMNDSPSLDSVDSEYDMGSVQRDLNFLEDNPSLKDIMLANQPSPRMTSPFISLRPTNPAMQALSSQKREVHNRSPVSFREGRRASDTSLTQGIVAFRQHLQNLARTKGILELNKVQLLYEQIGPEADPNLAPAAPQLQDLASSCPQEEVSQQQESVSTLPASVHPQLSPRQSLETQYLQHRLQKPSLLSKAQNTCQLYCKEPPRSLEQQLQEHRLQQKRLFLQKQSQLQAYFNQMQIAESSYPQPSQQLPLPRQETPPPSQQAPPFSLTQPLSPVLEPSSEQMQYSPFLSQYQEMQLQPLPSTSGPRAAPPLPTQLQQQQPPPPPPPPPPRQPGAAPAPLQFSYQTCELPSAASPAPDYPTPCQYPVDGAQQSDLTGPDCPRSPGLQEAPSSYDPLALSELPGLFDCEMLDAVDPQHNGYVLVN
Sequence of Casein kinase I isoform gamma-1 (Homo sapiens) (Q9HCP0 whole entry, looked up, canonical isoform): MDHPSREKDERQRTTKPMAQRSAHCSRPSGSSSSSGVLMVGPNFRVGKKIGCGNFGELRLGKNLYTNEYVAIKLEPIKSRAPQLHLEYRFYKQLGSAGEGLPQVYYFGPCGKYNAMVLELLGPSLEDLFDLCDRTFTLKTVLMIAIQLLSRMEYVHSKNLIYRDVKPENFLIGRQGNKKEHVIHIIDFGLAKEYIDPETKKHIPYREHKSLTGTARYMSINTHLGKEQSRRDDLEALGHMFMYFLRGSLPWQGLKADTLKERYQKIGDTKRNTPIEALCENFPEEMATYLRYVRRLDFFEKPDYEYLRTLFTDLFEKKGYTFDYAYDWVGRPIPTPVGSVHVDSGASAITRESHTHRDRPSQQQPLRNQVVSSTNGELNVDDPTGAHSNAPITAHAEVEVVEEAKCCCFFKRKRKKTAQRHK
Sequence of Casein kinase I isoform gamma-2 (Homo sapiens) (P78368 whole entry, looked up, canonical isoform): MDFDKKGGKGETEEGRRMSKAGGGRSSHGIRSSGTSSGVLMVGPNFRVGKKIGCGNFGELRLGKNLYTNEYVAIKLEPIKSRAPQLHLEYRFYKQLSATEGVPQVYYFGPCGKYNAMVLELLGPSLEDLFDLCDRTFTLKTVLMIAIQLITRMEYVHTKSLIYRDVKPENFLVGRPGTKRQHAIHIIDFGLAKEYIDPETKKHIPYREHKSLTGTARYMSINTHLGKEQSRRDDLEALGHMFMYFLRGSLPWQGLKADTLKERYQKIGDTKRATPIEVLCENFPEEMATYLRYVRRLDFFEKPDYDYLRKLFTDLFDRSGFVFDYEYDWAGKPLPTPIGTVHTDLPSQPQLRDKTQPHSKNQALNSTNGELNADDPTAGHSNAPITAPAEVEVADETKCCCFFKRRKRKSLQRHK

On to `FC(F)(F)c1cccc(Nc2nccc(-c3cnn4nc(-c5ccccc5)ccc34)n2)c1`, for which the inhibition in test [1] was 1.06%; in [2] it was -0.15%; in test [3], -0.3%; in test [4], 0.76%; in test [5], 0.4%; in [6], -0.41%. Besides, the inhibition in [7] is 7%; in test [8], 2.43%; in test [9], 5.47%; in test [10], -0.2%; in [11], 4.35%; in [12], 1.23%. The inhibition in [13] was 2.01%; in test [14] it was 1.62%; in test [15] it was 0.24%; in [16] it was -0.33%; in [17], 1.52%; in test [18], 2.48%. In addition, the inhibition in test [19] amounted to 2.54%; in test [20] it was 2.27%.

With `Cc1ccc(C(=O)NC(C)C)cc1-c1ccc(C(=O)NCC2CC2)cc1`, the inhibition in [1] is 1.24%; in test [2] it was 1.28%; in test [3], 2.53%; in test [4] it was -1.12%; in test [5] it was -1.11%; in test [6], -0.49%. Also, the inhibition was -1.49% in [7]; 0.37% in test [8]; -9.28% in test [9]; -1.37% in [10]; -1.07% in test [11]; -1.97% in test [12]. Further, the inhibition is -1.52% in [13]; -1.67% in test [14]; -1.52% in [15]; -3.83% in test [16]; -5.5% in [17]; -2.95% in [18]. Besides, the results for the inhibition in test [19] and in test [20] were -2.32% and -2.65%, respectively.

Regarding `CCS(=O)(=O)c1ccc(OC)c(Nc2ncc(-c3ccccc3Cl)o2)c1`, the inhibition in test [1] was 0.67%; in test [2], -0.12%; in test [3], 2.15%; in test [4], 0.46%; in test [5], -0.58%; in test [6], 2.08%. The inhibition in [7] worked out at 0.14%; in [8], 1.64%; in test [9] it was 3.21%; in test [10], 1.3%; in [11] it was 7.68%; in test [12], 4.33%. The inhibition in test [13] is -0.15%; in test [14] it was 1.6%; in [15], 0.12%; in [16] it was 0.11%; in test [17] it was 3.37%; in test [18], 0.27%. Moreover, the values for the inhibition in test [19] and in test [20] were 0.86% and 0.2%, respectively.

For `O=C(Nc1ccc(Oc2ccc3[nH]c(NC(=O)c4ccccc4)nc3c2)cc1)Nc1cc(C(F)(F)F)ccc1F`, the inhibition in test [1] is -0.13%; in [2] it was 0.85%; in test [3] it was -0.27%; in [4] it was 0.86%; in test [5] it was 0.98%; in test [6], 5.14%. The inhibition is 9.55% in [7]; 6.29% in test [8]; 6.45% in test [9]; 0.91% in test [10]; 4.56% in test [11]; 2.04% in test [12]. Also, the inhibition is 0.69% in [13]; 1.68% in test [14]; 0.74% in test [15]; 3.86% in test [16]; 3.79% in [17]; 2.09% in test [18]. In addition, the inhibition in test [19] amounted to 2.88%; in test [20] it was 1.66%.

For `NS(=O)(=O)c1ccc(N/N=C2\C(=O)Nc3ccc(-c4cnco4)cc32)cc1`, the inhibition in test [1] stood at 24.5%; in [2] it was 1.42%; in [3] it was 15.5%; in test [4] it was 1.08%; in test [5], 3.26%; in test [6], 1.71%. The inhibition in [7] is 14.3%; in [8] it was -1.16%; in test [9], 7.34%; in test [10], 7.17%; in test [11] it was 38.4%; in test [12] it was 2.73%. The inhibition in test [13] is 12.4%; in test [14], 0.01%; in [15] it was 1.76%; in [16] it was 0.46%; in test [17] it was 3.06%; in test [18], -2.5%. For the same compound, the inhibition was -1.7% in test [19] and -2.15% in [20].

For the compound `COc1cc2ncn(-c3cc(OCCc4ccccc4)c(C(N)=O)s3)c2cc1OC`, the inhibition in [1] was 0.47%; in test [2] it was -1.48%; in [3] it was -2.48%; in test [4] it was 0.21%; in [5], -0.58%; in [6] it was 3.59%. In addition, the inhibition in test [7] was 9.48%; in [8], 1.23%; in test [9] it was 3.75%; in test [10], 0.96%; in test [11], 22.3%; in test [12], 1.85%. Besides, the inhibition in test [13] was 2.26%; in [14], -0.18%; in test [15], -0.8%; in test [16], 2.37%; in [17] it was 3.77%; in [18], 3.01%. Further, the inhibition in test [19] came to 5.65%; in test [20], 2.92%.

Consider `COc1cc2ncn(-c3cc(OCc4ccccc4C(F)(F)F)c(C(C)=O)s3)c2cc1OC`, for which the inhibition in [1] is 0.86%; in test [2], 0.65%; in test [3], -0.5%; in [4], 1.07%; in test [5], 0.82%; in test [6], -0.57%. Further, the inhibition was 5.68% in test [7]; -0.99% in test [8]; 7.06% in test [9]; 2.89% in [10]; 2.12% in test [11]; 2.55% in test [12]. Moreover, the inhibition in [13] was found to be 3.05%; in test [14] it was 1.34%; in test [15], 1.53%; in test [16] it was 3.35%; in [17], 2.73%; in test [18], 2.77%. Further, the inhibition came out at 3.34% in test [19] and 2.24% in test [20].

In general, inhibition refers to the change of the read-out against control, counted positive when it falls.
